GC-A act: GC-A (human) enzyme activation | P16066 | HEK293 GC-A cells, cGMP TR-FRET, EC30 ANP; 0% at EC30 ANP, 100% saturating ANP | activation, % at 10 µM | actives 0.14% (n = 370,000) | AID 1671463; in the data active = activation above about 40%
NPR2 activator: GC-B (human) receptor activation. HEK293-GC-B cells, CNP EC30, cGMP TR-FRET; 0% at EC30 CNP, 100% saturating CNP. AID 1920062. activation, % at 10 µM. actives 0.11% (n = 370,000);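 active = activation at 10 µM reaching about 35% in either raw or pattern-adjusted values, limit read from the data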
ADAM17 inh: inhibitors of human ADAM17; P78536; recombinant ADAM17, EDANS/DABCYL FRET peptide cleavage; inhibition, % at 6.95 µM; actives 0.83% (n = 370,000); AID 720648;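 active = inhibition above the mean of compounds lying between control limits plus 3 SD, set per campaign, cut at about 8.5% in these data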;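 note: 0% = DMSO-only wells as the low control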
Target sequence (P78536 215-824 limits assumed): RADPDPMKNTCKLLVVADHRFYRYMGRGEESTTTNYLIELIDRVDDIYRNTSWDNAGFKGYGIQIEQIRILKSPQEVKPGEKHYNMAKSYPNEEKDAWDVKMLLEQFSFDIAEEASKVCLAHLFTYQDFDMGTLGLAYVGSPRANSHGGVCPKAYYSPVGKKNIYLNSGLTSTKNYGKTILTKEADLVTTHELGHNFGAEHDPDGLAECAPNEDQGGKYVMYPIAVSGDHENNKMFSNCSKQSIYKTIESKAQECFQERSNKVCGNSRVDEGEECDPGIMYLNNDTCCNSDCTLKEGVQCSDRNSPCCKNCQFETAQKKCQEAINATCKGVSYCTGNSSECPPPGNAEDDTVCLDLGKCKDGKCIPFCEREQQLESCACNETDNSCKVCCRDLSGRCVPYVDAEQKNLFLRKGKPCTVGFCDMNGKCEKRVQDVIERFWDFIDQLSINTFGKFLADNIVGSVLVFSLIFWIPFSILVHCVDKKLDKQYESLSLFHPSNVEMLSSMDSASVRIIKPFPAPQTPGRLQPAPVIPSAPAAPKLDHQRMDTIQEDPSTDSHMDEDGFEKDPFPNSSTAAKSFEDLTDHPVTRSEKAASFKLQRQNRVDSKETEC
ADAM10 inh: inhibits human ADAM10 | O14672 | recombinant ADAM10, EDANS/DABCYL FRET peptide cleavage, 3 h | inhibition, % at 7 µM | actives 0.62% (n = 370,000) | AID 720582;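 active = inhibition above a per-campaign cutoff equal to the mean of compounds falling between control-based bounds plus 3 SD, cut at about 20% in these data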;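 note: 0% = DMSO wells while the 100% control is not disclosed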
ADAM10 confirm: human ADAM10 inhibition, confirmation; shares compounds with ADAM10 inh; ADAM10 QFRET peptide cleavage, EDANS fluorescence; inhibition, % at 6.95 µM; actives 1% (n = 2,100); AID 743208;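 active = inhibition above about 20% chosen separately for each screening run, limit read from the data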;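 note: 0% = DMSO wells and 100% = marimastat wells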
ADAM17 ctr: ADAM17 inhibition, counter-screen for ADAM10 exosite hits | ADAM17 QFRET peptide cleavage, EDANS fluorescence | actives 0.5% (n = 2,100) | shares compounds with ADAM10 inh | inhibition, % at 6.95 µM;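 active = mean triplicate inhibition above the solvent-only control wells' mean plus 3 SD, cut at about 12% in these data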;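 note: 0% = DMSO wells and 100% = marimastat wells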
ADAM10 ctr: inhibits human ADAM10 in ADAM17 exosite counter-screen | shares compounds with ADAM17 inh | recombinant ADAM10, EDANS/DABCYL FRET peptide cleavage, 3 h | inhibition, % at 6.95 µM | actives 47% (n = 2,900) | AID 743256;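 active = mean inhibition over the triplicate runs exceeds the activity threshold set in the earlier primary screen, cut at about 20% in these data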;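 note: 0% = DMSO wells and 100% = marimastat wells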
ADAM17 confirm: confirmation of inhibitors of human ADAM17 | inhibition, % at 6.95 µM | recombinant ADAM17, EDANS/DABCYL QFRET peptide cleavage | shares compounds with ADAM17 inh | actives 65% (n = 2,900);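 active = mean inhibition across replicates above the hit cutoff set in the primary screen, cut at about 8.5% in these data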;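 note: 0% = DMSO wells and 100% = marimastat wells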
An asterisk follows results filed as active; nt = not tested or not shown. Rows were chosen to be rich in hits. Some 1.3% of all compounds tested hit in one or more screens of this group.

SMILES	GC-A act	NPR2 activator	ADAM17 inh	ADAM10 inh	ADAM10 confirm	ADAM17 ctr	ADAM10 ctr	ADAM17 confirm
N/C(=N\S(=O)(=O)c1cc(C(F)(F)F)cc(C(F)(F)F)c1)c1ccc(Cl)cc1	2.2	4.5	9.7*	22.6*	2.4	0.5	44.8*	18.8*
O=C(/C=C1\NC2(CCCC2)Cc2ccccc21)C(=O)N/N=C/c1ccc(O)c(O)c1	-3.8	-3.1	11.8*	22.0*	6.0	3.6	18.3	9.4*
Cc1ccc(NC(=O)c2cc(NC(=O)/C=C\C(=O)O)ccc2N2CCCCC2)cc1	-2.7	6.5	18.6*	23.9*	9.0	2.4	-10.0	1.4
CCN(c1ccccc1)S(=O)(=O)c1cc(C(=O)OC(C)C(=O)Nc2ccc3c(c2)OCCO3)ccc1C (centres undefined)	0.2	-0.8	15.1*	27.5*	8.0	3.2	17.3	13.1*
O=C(Nc1nc(-c2ccccc2)cs1)C1CCCN(S(=O)(=O)c2cccc([N+](=O)[O-])c2)C1 (centres undefined)	3.3	-3.1	-1.9	-1.9	nt	nt	nt	nt
N#CCCN(C(=O)COC(=O)c1ccc(CNS(=O)(=O)c2ccc(F)c(Cl)c2)cc1)c1ccc(F)cc1	-0.9	1.6	11.6*	20.6*	1.6	0.5	34.5*	22.0*
Cc1ccccc1S(=O)(=O)N(C)C[C@@H]1OCc2ccccc2-c2c(n(C)c3ccccc23)C(=O)N([C@H](C)CO)C[C@@H]1C	-2.3	-0.6	9.7*	27.3*	5.6	2.5	31.7*	16.0*
N/C(=N\OC(=O)c1ccccc1)C(C(=O)NOC(=O)c1ccccc1)C1CCCCC1 (centres undefined)	1.9	2.0	-1.9	0.1	nt	nt	nt	nt
O=C(NCC(c1ccccc1)c1ccccc1)[C@H](Cc1ccccc1)NC1(C(=O)NC2CCCCC2)CCOCC1	-18.3	-21.4	4.9	7.4	nt	nt	nt	nt
Cc1ccc(CN2CC(=O)N3[C@H]4c5cc(C)ccc5OC[C@@H]4[C@H](c4ccccc4)[C@]3(C)C2=O)cc1	-3.8	-1.9	0.9	3.3	nt	nt	nt	nt
N=c1c2c(ncn1Cc1ccco1)Oc1ccc3ccccc3c1C2c1ccccc1 (centres undefined)	-14.6	-2.3	11.3*	20.0*	6.9	2.5	18.7	11.6*
COc1ccc(NC(=O)CN(c2ccc(OC)c(Cl)c2)S(=O)(=O)c2ccccc2)c(OC)c1	-1.4	-13.1	13.8*	34.1*	6.7	2.2	30.0*	16.8*
COc1ccc2nc(NC(=O)C3CCCN3S(=O)(=O)c3ccc(C)cc3)sc2c1 (centres undefined)	5.2	0.6	8.6*	21.9*	-0.2	0.6	13.3	8.1
CC1(c2ccc3c(c2)OCO3)NC(=O)N(CC(=O)Nc2ccccc2)C1=O (centres undefined)	5.3	5.3	-3.2	-5.8	nt	nt	nt	nt
COc1cc(Cl)ccc1OCc1cc(C(=O)N2CCCCCCC2)no1	-0.2	-4.1	6.2	7.4	nt	nt	nt	nt
CC(C)Cn1c(-c2ccc(Br)cc2)c[nH]c1=S	-6.1	-6.6	14.4*	25.9*	0.8	0.1	5.9	9.0*
Cc1ccc(C)c(-c2cc(C(=O)NCc3cccs3)c3ccccc3n2)c1	3.2	-2.5	4.6	20.3*	5.4	2.2	nt	nt
O=C1NC[C@@H](CCCCN2C[C@H](Cc3ccc(O)cc3)N(CCc3ccccc3)C(=O)C2=O)N(Cc2ccccc2)C1=O	2.4	4.5	-2.3	-5.8	nt	nt	nt	nt

Screening data (PubChem BioAssay)
